# Data from PubChem BioAssay (NCI).
# About 79,000 compounds went through this panel and 15% of them were active in at least one assay; those are over-represented in the sample as a whole. Values without a mark were called inactive. Active and inactive are the calls of the source. Rule as the data show it: active = growth inhibition above about 70%; inactive = the rest.
# Experiments:
# [1] = NCI Yeast Anticancer Drug Screen. Data for the rad50 strain (AID 155);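 also: 0% = growth of vehicle-only cultures of the same strain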; conditions: S. cerevisiae rad50 strain growth inhibition; at 50.0 µM; hits give high values
# Summary of the method: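 A DNA repair-deficient yeast mutant serves as the test organism; compound-induced growth inhibition is calculated against vehicle-treated cells.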
# [2] = NCI Yeast Anticancer Drug Screen. Data for the mec2-1 strain (AID 157); conditions: S. cerevisiae mec2-1 strain, at 50.0 µM, hits give high values
# Summary of the method: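 Using mec2-1 yeast: add compound, measure growth, express inhibition versus vehicle-treated cultures.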
# [3] = NCI Yeast Anticancer Drug Screen. Data for the sgs1 mgt1 strain (AID 161);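 also: 0% = growth of cultures given vehicle only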; conditions: S. cerevisiae sgs1 mgt1 strain, at 50.0 µM, hits give high values
# Summary of the method: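 Compounds are added to genetically altered yeast, and growth is compared with cultures given vehicle alone to give percent inhibition.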
# [4] = NCI Yeast Anticancer Drug Screen. Data for the cln2 rad14 strain (AID 165);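 also: 0% = growth equal to vehicle treated cultures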; conditions: S. cerevisiae cln2 rad14 strain, at 50.0 µM, hits give high values
# Summary of the method: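 Yeast strain cln2 rad14, bearing defects in cell cycle control and DNA repair, serves as the test system; values reflect growth inhibition compared with vehicle.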
# [5] = NCI Yeast Anticancer Drug Screen. Data for the bub3 strain (AID 167); conditions: S. cerevisiae bub3 mutant strain, at 50.0 µM, hits give high values
# Summary of the method: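 Inhibition values come from growth of compound-treated mutant yeast normalised to vehicle-treated controls.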
# [6] = NCI Yeast Anticancer Drug Screen. Data for the mlh1 rad18 strain (AID 175); conditions: S. cerevisiae mlh1 rad18 strain growth inhibition; at 50.0 µM; hits give high values
# Summary of the method: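 Steps: expose repair-defective yeast to compound; measure growth; express inhibition against vehicle-treated controls.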
SMILES,growth inhibition [1],growth inhibition [2],growth inhibition [3],growth inhibition [4],growth inhibition [5],growth inhibition [6]
Cc1c(Cl)ccc2c1NC(=O)C2(O)CC(=O)c1ccc(Cl)cc1Cl (stereo not drawn),34.4%,18.7%,0.1%,-13.5%,10.9%,23.4%
CC(=O)Oc1cc(C)c(OC(C)=O)c(C)c1C,-12.8%,-27.4%,-2.15%,-9.3%,10.3%,6.3%
O=C(O)CNC(=S)SCc1ccccc1,10%,-11.9%,-11.1%,-35.8%,11.2%,10.8%
CCC(CC)COC(=O)CC(C)=O,18.2%,52.9%,6.9%,86.8% (active),28.2%,33.4%
O=C1OC(c2ccccc2Cl)Sc2ccccc21 (stereo not drawn),-3.25%,25.1%,20.1%,-30.7%,55.8%,32.8%
COc1ccc(C2CC(c3c(C)nn(-c4ccccc4)c3-c3ccc(C)cc3O)=NN2c2ccccc2)cc1 (stereo not drawn),-3.95%,-12.3%,-11.1%,-2%,-3%,50.5%
O=c1c2ccccc2[nH]c2c(O)c3c(=O)c4ccccc4[nH]c3cc12,-8.6%,-2.05%,3.9%,-4.4%,3.15%,4.05%
CCOC(=O)C1=C(C(=O)c2ccc(OC)cc2)C(c2cccc([N+](=O)[O-])c2)C(C(=O)c2ccc(OC)cc2)=C(C(=O)OCC)N1,-30.8%,-1.6%,-2.5%,-2.85%,-6.45%,2%
CC(=O)C[n+]1ccccc1Sc1ccc(Cl)cc1,12.6%,-9.25%,14.1%,19.1%,3.55%,56.7%
CCCCCCCCCC(=O)N/N=C/c1ccccc1O,-4.3%,12.7%,19.2%,-19.1%,19.9%,13.8%
Cc1cc(Cl)nc(Nc2ccccc2)n1,13.1%,-2.5%,3.8%,-1.8%,9.25%,13.7%
Nc1c2ccccc2nc2ccc3c(=O)cc(-c4ccccc4)oc3c12,20.6%,18.9%,-12.1%,22.1%,11.1%,-73%
Cn1c(N)c2c(=O)n(C)c3c(c2c(C#N)c1=O)CCSc1ccccc1-3,-4.4%,-6.35%,0.25%,-36.5%,-5.2%,-1.9%
Cc1ccc(OCC2OC(n3cnc4c(N(C)C)nc(Br)nc43)CC2Oc2ccc(C)cc2)cc1 (stereo not drawn),17.5%,-4.8%,13.1%,12.6%,2.45%,-17%
COC(=O)C(Cc1ccccc1)NC(=O)C(CCC(=O)OCc1ccccc1)NC(=O)OC(C)(C)C (stereo not drawn),30.9%,8.55%,19.8%,19.9%,31.4%,22%
NNc1ncnc2cccc(Cl)c12,7.95%,27.2%,18.6%,-24.7%,1.8%,11.9%
O=C1c2ccccc2-c2ccc(N=Cc3cccs3)cc21,30.9%,-5.65%,-3.35%,9.4%,33.5%,11.7%
Nc1nc(-c2ccccn2)cc(-c2cc(-c3ccccn3)nc(N)n2)n1,-12.1%,-11.6%,-18.2%,-0.7%,-9.75%,6.25%
Nc1nnc(-c2ccc(Cl)cc2)o1,21.3%,-1.8%,21.2%,1.1%,0.05%,5.8%

SMILES,growth inhibition [1],growth inhibition [2],growth inhibition [3],growth inhibition [4],growth inhibition [5],growth inhibition [6]
CC(=O)OCC(OC(C)=O)C(OC1OC(COC(C)=O)C(OC(C)=O)C(OC(C)=O)C1OC(C)=O)C(OC(C)=O)c1cnn(-c2ccccc2)n1 (stereo not drawn),-10.7%,-0.1%,-8.15%,-19.4%,-2.65%,-5.75%
COC(=O)c1nc(=S)[nH]c(C(=O)OC)c1C(=O)/C=C/c1ccccc1,0.1%,-1.7%,8.05%,-14.2%,-1.75%,11.8%
Cc1ccc(NC(=S)N2CCCC2)cc1,5.9%,-12.9%,-18.8%,-94.2%,-13.4%,-0.7%
CCCCCC(=O)C(CCCC)C(=O)OCC (stereo not drawn),-6.15%,-0.1%,-25.2%,2.6%,-12%,-33.5%
COc1ccc2c(c1)CCCN2,-3.4%,-23%,-4.05%,-20.1%,-13.3%,3.65%
O=C(COc1ccc(Cl)c(Cl)c1)Nc1cccc(C(=O)CCl)c1,36.6%,50%,45.5%,9.1%,81.3% (active),62.8%
O=C1CC2CCC(C1)S2,-18.1%,-28.6%,-15.4%,16.1%,-2.95%,-33%
CCN(CC)[Si](C)(C)C,-24.1%,-0.2%,-9.25%,-6.65%,-21.8%,-24.4%
Nc1nc(N)nc(COc2ccccc2Cl)n1,6.5%,8.5%,8.35%,9.4%,15.2%,13.2%
CCCCCCCCCCN(CCCCCCCCCC)C(C)C(O)c1ccc2cc(Br)c3ccccc3c2c1 (stereo not drawn),-12.4%,-13.2%,-15.8%,-16.9%,-12.5%,-14.3%
NC(=O)Cc1ccccn1,5.05%,-2.6%,2.95%,-8.15%,5.25%,1.4%
CC1CCOC(/C=C/c2ccccc2)O1 (stereo not drawn),-7.9%,-6.7%,5.7%,30.1%,40.8%,-1.75%
Cc1ccccc1NC(=O)/C(C#N)=N\Nc1nc[nH]c1C(N)=O,-33.7%,-22.6%,-11.8%,6.2%,-45.9%,13.1%
CC=C1C(C(=O)O)C1C(=O)O (stereo not drawn),16.9%,20.8%,-5.2%,-23.2%,15.3%,-4.4%
Cc1ccc(-c2n[nH]c(=O)n2/N=C\c2ccc([N+](=O)[O-])cc2)cc1,34%,7.3%,-12.4%,3.55%,-11.9%,-41.5%
COc1ccc(CCNC(=S)NCCc2ccc(OC)cc2)cc1,11.8%,12.8%,-1.4%,-28%,-7.25%,-21%
O=C1c2cc3c(cc2CC1Cc1ccc2c(c1)CCC2)CCC3 (stereo not drawn),-28.8%,-23.8%,-33.2%,-34%,-20.5%,-33.1%
O=S(=O)(O)CCCC1S(=O)(=O)OCCOS1(=O)=O,-55.1%,-21.8%,-8.4%,-16.4%,-1.3%,-25.8%
CCCOC(=O)CC(=O)OCC,6%,17.2%,-4.95%,-11.8%,-7.15%,-17.4%
